Reference: PubChem BioAssay
The source made the active and inactive calls.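 Rule for the calls, unless noted: active = compounds that lower viability of the colon cancer cells in the luminescence readout, with no numeric limit stated; inactive = the rest.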

Experiments:
[1] = stimulators of nuclear beta-catenin in C2C12, primary screen, imaging, WNT3A-conditioned medium, mouse C2C12, NPC library (AID 1117326; in the data active = nuclear beta-catenin stimulation mostly above about 4.2%, no sharp cut-off; inactive = mostly below about 10%; note: reference of the scale not given here); conditions: stronger effect = higher value
[2] = stimulators of insulin release from INS-1E, primary screen, cell-based, 5 mM glucose, NPC library (AID 1117329;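 active = compound raises insulin release from rat beta cells at 5 mM glucose, no numeric limit stated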; note: reference of the scale not given here); conditions: rat INS-1E insulin secretion, at 10 µM, stronger effect = higher value
[3] = growth inhibition of GSK3B-pretreated HCT116 cells – cell-based, CellTiter-Glo, 0.2 to 20 µM (AID 1117336;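 active = compounds lowering colon cancer cell viability after pretreatment blocking the GSK3B kinase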); conditions: HCT116 viability after GSK3B inhibitor, at 20 µM, stronger effect = higher value
[4] = inhibition of endothelial tube formation, primary screen, imaging, VEGF stimulated, CD31 staining, tube area, NPC library (AID 1117340;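 active = compound that reduces growth-factor-driven endothelial tube area in a mixed cell culture, no cutoff stated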); conditions: VEGF-stimulated ADSC/ECFC co-culture, at 10 µM, stronger effect = higher value
[5] = glucagon-like peptide 1 release enhancers, primary assay, NCI-H716 cell line, NPC library (AID 1117341;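 active = compound raises GLP1 secretion from the human gut endocrine cells, with no numeric limit stated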; note: reference of the scale not given here); conditions: NCI-H716 cells, at 10 µM, stronger effect = higher value
[6] = HCT116 colon cancer cell growth inhibition, primary screen, CellTiter-Glo luminescence, NPC library (AID 1117342;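 active = compounds that lower survival of HCT116 colon cancer cells in the luminescence readout, no numeric limit stated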); conditions: at 20 µM (top of the series)
[7] = CellTiter-Glo luminescent readout of SW480 viability loss, NPC library primary (AID 1117343); conditions: CellTiter-Glo luminescence; at 20 µM (top of the series)
[8] = decreased DLD-1 cellular survival, CellTiter-Glo luminescent readout, NPC compound collection, primary HTS (AID 1117346;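 active = compounds that lower survival of DLD-1 colon cancer cells in the luminescence readout, no cutoff given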); conditions: DLD-1 viability, CellTiter-Glo luminescence; at 20 µM (top of the series)

| Compound | nuclear beta-catenin stimulation ([1]; at 10 µM) | nuclear beta-catenin stimulation ([1]; stimulation, at 2 µM) [%] | insulin secretion stimulation [2] | viability decrease [3] | tube area decrease [4] | GLP1 secretion stimulation [5] | inhibition of viability [6] | viability decrease (inhibition) [7] | viability decrease (inhibition) [8] |
| --- | --- | --- | --- | --- | --- | --- | --- | --- | --- |
| ClCCN1CCCC1 | 0.7% (inactive) | -0.2 | 4% (inactive) | 5.1% (inactive) | 9.9% (inactive) | -2.4% (inactive) | -8.3% (inactive) | 8.7% (inactive) | 8.5% (inactive) |
| ClCCCN1CCN(c2cccc(Cl)c2)CC1 | -0.9% (inactive) | -2.6 | 1.1% (inactive) | 15% (inactive) | -11.1% (inactive) | 1.5% (inactive) | 42.8% (inactive) | 26.2% (inactive) | 50.1% (active) |
| CN1C(=S)CN=C(c2ccccc2)c2cc(Cl)ccc21 | -0.4% (inactive) | 3.4 | 1.75% (inactive) | 65.8% (active) | 6.8% (inactive) | 1.6% (inactive) | 50.3% (active) | 77.5% (active) | 32.7% (inactive) |
| NCC(O)c1cccc(O)c1 (centres undefined) | -0.9% (inactive) | 0.5 | 0.5% (inactive) | -15% (inactive) | -16.5% (inactive) | 2.9% (inactive) | 4.5% (inactive) | 4.3% (inactive) | 5.4% (inactive) |
| O=c1c(C2CC(c3ccc(-c4ccc(Br)cc4)cc3)Cc3ccccc32)c(O)sc2ccccc12 (centres undefined) | 0% (inactive) | -2.4 | 1.05% (inactive) | 117% (active) | 34.2% (inactive) | 4.8% (inactive) | 123% (active) | 157% (active) | 101% (active) |
| Nc1ccccc1 | 0.6% (inactive) | 2 | -2.4% (inactive) | 4.9% (inactive) | -9.5% (inactive) | 1.1% (inactive) | -9.9% (inactive) | 59.6% (active) | 26.8% (inactive) |
| O=C(NC(O)C(Cl)(Cl)Cl)NC(O)C(Cl)(Cl)Cl (centres undefined) | 0.9% (inactive) | -2.1 | 9.2% (inactive) | -2.2% (inactive) | 1.1% (inactive) | 0.1% (inactive) | 7.9% (inactive) | -28.2% (inactive) | -0.1% (inactive) |
| Oc1c(Br)cc(Br)cc1Br | -0.6% (inactive) | -0.3 | -0.4% (inactive) | -83.3% (inactive) | 10% (inactive) | -3.7% (inactive) | -18% (inactive) | 32.1% (inactive) | 37.1% (inactive) |
| O=C1C(I)=CC(=C(c2cc(I)c(O)c(I)c2)c2ccccc2C(=O)O)C=C1I | 43.7% (active) | 1.8 | -0.1% (inactive) | 98.7% (active) | 106% (active) | -3.3% (inactive) | 99.3% (active) | 100% (active) | 100% (active) |
| c1cc2c(c(N3CCNCC3)c1)OCCO2 | -1.4% (inactive) | 0.7 | 1.8% (inactive) | -14.9% (inactive) | -9.4% (inactive) | -2.6% (inactive) | 3.6% (inactive) | 3.4% (active) | -7.5% (inactive) |
| CCN(CCO)CCn1c(Cc2ccccc2)nc2c1c(=O)n(C)c(=O)n2C | -2% (inactive) | 0 | 3% (inactive) | -6% (inactive) | 4.3% (inactive) | -5.3% (inactive) | 6.4% (inactive) | 15.1% (inactive) | 4.2% (inactive) |
| Cc1ccc2c(c1)C1CN(C)CCC1N2 (centres undefined) | -0.3% (inactive) | 0.7 | -0.9% (inactive) | 1.05% (inactive) | -17.5% (inactive) | 6.1% (inactive) | 5.2% (inactive) | 22.4% (inactive) | 0.7% (inactive) |
| CC(Cc1ccccc1)NC=O (centres undefined) | -2.3% (inactive) | -0.1 | 1.5% (inactive) | -5.7% (inactive) | 1.3% (inactive) | -5.4% (inactive) | 8.8% (inactive) | 16.7% (inactive) | -4.6% (inactive) |
| Oc1ccc(Cl)cc1Cc1ccccc1 | 0.2% (inactive) | 0.1 | 0.7% (inactive) | 38.4% (inactive) | 4.6% (inactive) | 38% (active) | -2.2% (inactive) | 118% (active) | 85.4% (active) |
| CCCCNCC(O)c1ccc(O)cc1 (centres undefined) | -0.1% (inactive) | 3.1 | 2.3% (inactive) | 0.3% (inactive) | 16.9% (inactive) | -2.1% (inactive) | 8% (inactive) | -1.7% (inactive) | -9.2% (inactive) |
| Oc1ccc([C@H]2CNCc3c2ccc(O)c3O)cc1O | 0.8% (inactive) | 0.2 | 3.5% (inactive) | 86.5% (active) | 13.1% (inactive) | 23.9% (active) | 57.5% (active) | 60.8% (active) | 38.4% (inactive) |

| Compound | nuclear beta-catenin stimulation ([1]; at 10 µM) | nuclear beta-catenin stimulation ([1]; stimulation, at 2 µM) [%] | insulin secretion stimulation [2] | viability decrease [3] | tube area decrease [4] | GLP1 secretion stimulation [5] | inhibition of viability [6] | viability decrease (inhibition) [7] | viability decrease (inhibition) [8] |
| --- | --- | --- | --- | --- | --- | --- | --- | --- | --- |
| CN1C2CCC(C)(C)C1CC(OC(=O)C(O)(c1cccs1)c1cccs1)C2 (centres undefined) | -1.7% (inactive) | -0.6 | 5.6% (inactive) | 8% (inactive) | 4.7% (inactive) | -0.7% (inactive) | 27.8% (inactive) | 37.2% (inactive) | 27.7% (inactive) |
| Nc1ccc(Cl)cc1C(=O)c1ccccc1F | 2.3% (inactive) | 4.2 | 5% (inactive) | 23.5% (inactive) | 25.4% (inactive) | 21.1% (active) | 44.6% (inactive) | 61.9% (active) | 12.8% (inactive) |
| OCCOc1ccccc1 | 0.5% (inactive) | 0.3 | -1.8% (inactive) | -10.3% (inactive) | 8.6% (inactive) | 3.7% (inactive) | -10.6% (inactive) | 24.2% (inactive) | -1.2% (inactive) |
| CCC(CC)(CNC(=O)CCCO)c1cccc(OC)c1 | -1.1% (inactive) | -0.7 | 0.4% (inactive) | -15.7% (inactive) | 11.5% (inactive) | -1.4% (inactive) | -6.33% (inactive) | -5.8% (inactive) | -6.4% (inactive) |
| CCOC(=O)C(c1c(O)c2ccccc2oc1=O)c1c(O)c2ccccc2oc1=O | -0.3% (inactive) | -0.6 | -0.8% (inactive) | 13% (inactive) | -8.4% (inactive) | -0.8% (inactive) | 5.5% (inactive) | -18.7% (inactive) | 3.4% (inactive) |
| CC(C)C(Br)C(=O)NC(N)=O (centres undefined) | 0.6% (inactive) | 1 | -0.4% (inactive) | -0.05% (inactive) | 1.7% (inactive) | -0.8% (inactive) | -3% (inactive) | 4.9% (inactive) | 1% (inactive) |
| CCCOC(=O)Cc1ccc(OCC(=O)N(CC)CC)c(OC)c1 | 0.4% (inactive) | 1.3 | -1.7% (inactive) | 0.2% (inactive) | -2.3% (inactive) | -1.8% (inactive) | 9.6% (inactive) | 8.2% (inactive) | -4.8% (inactive) |
| CC(C(O)c1ccccc1)N(C)C/C=C/c1ccccc1 (centres undefined) | 3.5% (inactive) | 3.1 | 2.4% (inactive) | -101% (inactive) | 54.6% (active) | -3.2% (inactive) | 60.9% (active) | 29.4% (inactive) | 7.9% (inactive) |
| CNC(C)Cc1ccccc1OC (centres undefined) | -0.4% (inactive) | 1.2 | 7.2% (inactive) | -1.3% (inactive) | -13.1% (inactive) | 0.2% (inactive) | 9.4% (inactive) | 41.8% (inactive) | 43.1% (inactive) |
| CCN(CC)CCOC(=O)C(C)(c1ccccc1)c1ccccc1 | 1.1% (inactive) | 0.8 | 27.8% (active) | 36.8% (inactive) | 0.6% (inactive) | 8.1% (inactive) | 49.8% (inactive) | 22.2% (inactive) | 17.9% (inactive) |
| CC(Cc1ccccc1)N(C)Cc1ccco1 (centres undefined) | -0.5% (inactive) | 0.7 | 2.3% (inactive) | -12.2% (inactive) | 25.5% (inactive) | 0.1% (inactive) | 8.5% (inactive) | 4.3% (inactive) | -1.8% (inactive) |
| O=c1ccc2cc(O[C@@H]3O[C@H](CO)[C@H](O)[C@H](O)[C@H]3O)c(O)cc2o1 | -0.9% (inactive) | -0.5 | 5% (inactive) | -6.5% (inactive) | -14.5% (inactive) | -2.1% (inactive) | 8.5% (inactive) | 13.9% (inactive) | -0.6% (inactive) |
| CN1CCC(N(Cc2ccccc2)c2ccccc2)CC1 | 0.1% (inactive) | -3 | 14.1% (inactive) | 24.8% (inactive) | -0.1% (inactive) | 14.3% (inactive) | 41.7% (inactive) | 48.7% (inactive) | 23.2% (inactive) |
| CCN1CCCC1CNC(=O)C(O)(c1ccccc1)c1ccccc1 (centres undefined) | 1.8% (inactive) | 1.9 | 8.1% (inactive) | -4.1% (inactive) | -2.9% (inactive) | -0.1% (inactive) | 10.9% (inactive) | 24.2% (inactive) | -4.5% (active) |
| NCCS[As](SCCN)c1ccc(Nc2nc(N)nc(N)n2)cc1 | -1.4% (inactive) | -0.4 | 0.6% (inactive) | -8.2% (inactive) | 21.9% (inactive) | -3.3% (inactive) | 0.1% (inactive) | -3.2% (inactive) | -34.2% (inactive) |
